# Test results from the supplement of paper PMC7801607.
# How the values were obtained:
# [1] = tested on: CHO; assay: % viability of CHO cells (MTT); higher = less toxic; conditions: 48 h
# Method in brief: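 CHO cells were plated at 10^6 cells/well in 200 µL and allowed to attach overnight. Fresh medium with compound at 2 or 20 µM then replaced the old medium for 48 h. Percent viability, relative to untreated cells, came from a colorimetric tetrazolium (MTT) readout.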
# [2] = tested on: HepG2-A16-CD81; assay: % inhibition of HepG2 viability (CellTiter-Glo); higher = more toxic; conditions: 5 µM
# [3] = tested on: Plasmodium falciparum NF54 stage IV/V gametocytes; assay: % inhibition of gametocyte viability (PrestoBlue); higher = more inhibition; conditions: 48 h
# Method in brief: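 In a single run, percent inhibition of gametocyte viability was calculated relative to vehicle and kill controls. The wells held 100 µL of Stage IV/V NF54 gametocytes at 2% gametocytaemia and 5% haematocrit, with compound at 1 or 5 µM. Plates stood at 37 °C in hypoxic conditions for 48 h. After that, 10 µL PrestoBlue was added for 2 h, and 70 µL of supernatant was transferred for fluorescence reading at 612 nm.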
# [4] = tested on: Plasmodium falciparum NF54 asexual blood stage; assay: % inhibition of asexual blood stage proliferation (pLDH); higher = more inhibition; conditions: 72 h
# Method in brief: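 Percent inhibition of asexual proliferation, normalised to controls, was determined in a screen repeated on two separate occasions. Plasmodium falciparum NF54 ring-stage cultures (1% haematocrit, 2% parasitaemia) received compound at 2 or 20 µM and were incubated for 72 h at 37 °C under 4% CO2, 3% O2 and 93% N2. A colorimetric parasite lactate dehydrogenase readout at 620 nm gave survival.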
# [5] = tested on: Plasmodium falciparum NF54 stage IV/V gametocytes; assay: % inhibition of gametocyte viability (ATP bioluminescence); higher = more inhibition; conditions: 24 h
# Method in brief: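 Enriched stage IV/V NF54 gametocytes were exposed to compound at 1 or 5 µM for 24 h at 37 °C in 96-well plates. Percent inhibition of gametocyte viability was derived from a bioluminescent ATP readout, normalised to controls within a single run.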
# [6] = tested on: Plasmodium falciparum NF54 stage IV/V gametocytes; assay: % inhibition of gametocyte viability (luciferase reporter); higher = more inhibition; conditions: 48 h
# Method in brief: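 Luminescence from 30 µL lysate combined with 30 µL Promega luciferin substrate was recorded on a GloMax-Multi+ reader using 10 s integration. The lysate came from stage IV/V NF54-Pfs16-GFP-Luc gametocytes (2% gametocytaemia, 2% haematocrit) held with compound at 1 or 5 µM for 48 h at 37 °C under stationary, hypoxic conditions. Percent inhibition was normalised against controls run once.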
# [7] = tested on: Plasmodium berghei ANKA liver stage in HepG2-A16-CD81; assay: % inhibition of liver stage parasite viability (luciferase); higher = more inhibition; conditions: 5 µM; 48 h
# Experimental: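 Single-concentration screen of the MMV Pandemic Response Box. P. falciparum NF54 asexual blood stages: pLDH assay, 72 h at 37 °C, 2 and 20 µM, n=2. Stage IV/V gametocytes (NF54): luciferase reporter (NF54-Pfs16-GFP-Luc, 48 h), ATP bioluminescence (24 h) and PrestoBlue (48 h) at 1 and 5 µM, n=1. P. berghei liver stage (luciferase in HepG2-A16-CD81, 48 h post infection) at 5 µM, n=4. All normalised to DMSO and kill controls as % inhibition.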
# 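For % inhibition of HepG2 viability (CellTiter-Glo) in this document: HepG2-A16-CD81 hepatoma cells plated as in the liver-stage assay but without sporozoites, with DMSO wells as negative and 25 µM puromycin as positive control.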
SMILES,% viability of CHO cells ([1]; 2 µM) [%],% viability of CHO cells ([1]; 20 µM) [%],% inhibition of HepG2 viability [2] [%],% inhibition of gametocyte viability ([3]; 1 µM) [%],% inhibition of gametocyte viability ([3]; 5 µM) [%],% inhibition of asexual blood stage proliferation ([4]; 2 µM) [%],% inhibition of asexual blood stage proliferation ([4]; 20 µM) [%],% inhibition of gametocyte viability ([5]; 1 µM) [%],% inhibition of gametocyte viability ([5]; 5 µM) [%],% inhibition of gametocyte viability ([6]; 1 µM) [%],% inhibition of gametocyte viability ([6]; 5 µM) [%],% inhibition of liver stage parasite viability [7] [%]
COc1ccc2c(c1OC)C(=O)OC2C1c2c(cc3c(c2OC)OCO3)CCN1C (stereo not given),102,-0.468,3.76,< 0,5.61,42.6,68.3,< 0,< 0,2.79,9.42,–
CN(C)CCCNC(=O)c1ccc(-c2cc(O)c3ncccc3c2)cc1,115,110,-5.75,70.8,81.4,68.6,82.4,71,81.1,5.12,23.3,–
CCNC(=O)Nc1cc2c(-c3ccnc(C)c3)ccc(CNC(=O)OC)c2cn1,92.8,58.1,5.56,< 0,27.4,0.638,33.7,< 0,< 0,< 0,5.9,–
Cc1ncc([N+](=O)[O-])n1CC(O)CN1CCOCC1 (stereo not given),106,55.4,-2.47,< 0,< 0,30.7,75.1,< 0,< 0,0.715,1.52,–
O=c1nc(N2CCN(CC3CCCCC3)CC2)sc2c([N+](=O)[O-])cc(C(F)(F)F)cc12,95.8,112,7.83,< 0,4.32,37,107,< 0,< 0,8.82,< 0,–
O=C(O)C[C@H]1CC[C@H](c2ccc(-c3ccc(Nc4ccc(C(F)(F)F)nc4)cn3)cc2)CC1,115,77.1,4.22,24.3,3.88,24.2,39.5,7.64,6.34,< 0,< 0,–
Cc1ccc(NC(=O)c2cc(Cl)ccc2O)cc1,101,-0.714,29.4,< 0,< 0,57.7,98.8,< 0,< 0,5.12,4.7,–
CSc1ccc2c(c1)C(N1CCN(C)CC1)Cc1ccccc1S2 (stereo not given),90.7,137,-7.96,< 0,< 0,26.2,73.7,20.9,44.2,1.22,4.12,–
CO[C@@]1(NC(=O)Cc2cccs2)C(=O)N2C(C(=O)O)=C(COC(N)=O)CS[C@@H]21,114,143,-4.03,11.3,20.3,20,88.8,0.48,< 0,< 0,2.58,–
Nc1ccc(-c2nc3cc(C(F)(F)F)ccc3n2C23CC4CC(CC(C4)C2)C3)cc1,97.3,130,-7.13,22.2,19.2,10.3,67.9,< 0,< 0,< 0,< 0,–
CC(N)C(=O)NC(CCCCN)C(=O)NC(CCCNC(=N)N)C(=O)NC(Cc1c[nH]cn1)C(=O)NC(Cc1c[nH]cn1)C(=O)NCC(=O)NC(Cc1ccc(O)cc1)C(=O)NC(CCCCN)C(=O)NC(CCCNC(=N)N)C(=O)NC(CCCCN)C(=O)NC(Cc1ccccc1)C(=O)NC(Cc1c[nH]cn1)C(N)=O (stereo not given),105,102,-0.769,< 0,14.3,10.1,17.2,< 0,< 0,< 0,< 0,–
O=C(NO)C1(CS(=O)(=O)c2ccc(Oc3ccc(Cl)cc3)cc2)CCOCC1,108,76.6,7.05,22.6,28.2,28.1,34.1,< 0,< 0,2.48,< 0,–
Cc1nc(-c2ccc(C3N(C)c4ccc(F)cc4C(=O)N3c3ccccc3)s2)cs1 (stereo not given),97.8,95.9,12.5,< 0,-0.427,15.3,72.5,< 0,< 0,< 0,< 0,–
C=C(C)[C@@H]1CC[C@]2(C(=O)O)CC[C@]3(C)[C@H](CC[C@@H]4[C@@]5(C)CC[C@H](O)C(C)(C)[C@@H]5CC[C@]43C)[C@@H]12,98.8,111,27.7,26.9,19.3,36.2,67.2,12.2,8.94,3.4,< 0,–
C[C@H]1COc2c(N3CCN(C)CC3)c(F)cc3c(=O)c(C(=O)O)cn1c23,92.1,104,-1.57,< 0,18,15.5,39.9,1.98,1.75,18.2,0.53,–
OB1OCc2cc(Cl)ccc21,90.1,100,-4.78,< 0,< 0,2.76,-5.4,< 0,< 0,< 0,< 0,–
OB1OCc2c1ccc(Cl)c2F,95.7,101,-0.44,8.58,< 0,0.633,36.7,< 0,< 0,< 0,< 0,–
CC(=O)N1c2ccccc2NC2=C(C(=O)CC(C)(C)C2)C1c1ccc(OCc2ccccc2)cc1 (stereo not given),119,85.5,-5.09,27.1,24.2,-13.1,76.9,1.11,3.14,9.92,< 0,–
CCC[C@H](NC(=O)[C@@H]1[C@H]2CCC[C@H]2CN1C(=O)[C@@H](NC(=O)[C@@H](NC(=O)c1cnccn1)C1CCCCC1)C(C)(C)C)C(=O)C(=O)NC1CC1,94.8,100,-4.56,< 0,7.89,49.1,57,6.88,10.7,3.5,< 0,–
O=C(O)CCNC(=O)c1ccccc1,112,60.6,-2.32,< 0,-0.209,25.9,15.9,< 0,< 0,< 0,6.13,–
CC(C)(C)NC(=O)[C@@H]1CN(Cc2cnc3occc3c2)CCN1C[C@@H](O)C[C@@H](Cc1ccccc1)C(=O)N[C@H]1c2ccccc2C[C@H]1O,99.9,78.9,4.33,30.9,51.4,55.2,55.9,1.91,< 0,2.7,15.5,–

SMILES,% viability of CHO cells ([1]; 2 µM) [%],% viability of CHO cells ([1]; 20 µM) [%],% inhibition of HepG2 viability [2] [%],% inhibition of gametocyte viability ([3]; 1 µM) [%],% inhibition of gametocyte viability ([3]; 5 µM) [%],% inhibition of asexual blood stage proliferation ([4]; 2 µM) [%],% inhibition of asexual blood stage proliferation ([4]; 20 µM) [%],% inhibition of gametocyte viability ([5]; 1 µM) [%],% inhibition of gametocyte viability ([5]; 5 µM) [%],% inhibition of gametocyte viability ([6]; 1 µM) [%],% inhibition of gametocyte viability ([6]; 5 µM) [%],% inhibition of liver stage parasite viability [7] [%]
CC(C)(C)OC(=O)NCc1ccc(C(=O)N[C@H]2CCOC2=O)cc1,96.9,115,14.5,5.05,< 0,18.3,17.2,< 0,< 0,< 0,< 0,–
O=S(=O)(NCB(O)O)c1cc2c(Cl)ccc(Cl)c2s1,91.2,59.2,30.9,22.6,27.1,-17.5,-8.49,< 0,< 0,< 0,< 0,–
Oc1ccc2[nH]c(-c3ccccc3)nc2c1,107,93,12.1,10.1,13.2,29.1,62.2,< 0,< 0,< 0,< 0,–
O=C(Cn1cnc2ccccc2c1=O)Nc1ccccc1,100,84.1,-0.425,27.9,25.4,29.5,71.5,1.88,< 0,2.6,1.55,–
COc1ccc(C2CNC(=O)C2)cc1OC1CCCC1 (stereo not given),95.4,125,-2.26,< 0,12,28.3,40.1,< 0,< 0,8.32,7.49,–
O=[N+]([O-])c1ccc2c(CCc3c[nH]c4ccccc34)c[nH]c2c1,101,143,0.942,< 0,28,61.5,92.7,< 0,< 0,< 0,< 0,–
C[C@@H](c1nc(-c2ccc(C#N)cc2)cs1)[C@](O)(Cn1cncn1)c1ccc(F)cc1F,92.5,99.8,3.07,12.4,15,-2.05,34.3,2.16,< 0,< 0,< 0,–
CCCCCCCc1[nH]c2ccccc2c(=O)c1O,96.8,107,24.8,< 0,< 0,22.4,83.6,< 0,< 0,< 0,< 0,–
CC(C)(C)c1cccc(-c2nc3cc(C(=N)N)ccc3[nH]2)c1O,98.4,106,-1.3,< 0,41.8,21.4,79.9,0.668,3.93,< 0,14.8,–
CCC(C)(C)c1ccc(CC(C)CN2C[C@@H](C)O[C@@H](C)C2)cc1 (stereo not given in full),100,124,-1.79,< 0,4.53,89.6,82,< 0,< 0,< 0,< 0,–
CCc1oc2ccccc2c1C(=O)c1ccc(O)cc1,152,112,9.97,< 0,17.5,29.1,6.67,< 0,< 0,< 0,9.06,–
O=C(NCc1ncc(C(F)(F)F)cc1Cl)c1c(Cl)cccc1Cl,91.7,72.6,2.83,< 0,3.98,18.8,1.98,< 0,< 0,< 0,< 0,–
c1cc(CN2CCCNCCNCCCNCC2)ccc1CN1CCCNCCNCCCNCC1,104,109,-0.261,7.81,31,16.7,34.9,6.22,< 0,< 0,< 0,–
N=C(N)NCCCCC(=O)Nc1cc(C(F)(F)F)cc(NC(=O)c2cc(C(=O)Nc3cc(C(F)(F)F)cc(NC(=O)CCCCNC(=N)N)c3O[C@@H]3CCNC3)ncn2)c1O[C@@H]1CCNC1,120,43,15,< 0,< 0,76.8,114,9.98,39.3,19.3,78.2,–
CC1(C)[C@H](C(=O)O)N2C(=O)C[C@H]2S1(=O)=O,–,–,–,< 0,< 0,11.2,34.3,< 0,< 0,< 0,< 0,20.3
CC[C@@H](CO)NCCN[C@@H](CC)CO,85,50.4,-1.81,< 0,25,42.9,37.6,0.155,0.768,< 0,< 0,–
COc1ccc(C(C)(C)C)cc1NC(=O)C(=O)c1ccc(OCCN2CCOCC2)c2ccccc12,97.6,130,1.14,12.9,26.4,29.2,23.5,< 0,< 0,6.49,< 0,–
CCc1cc(CCC(=O)Nc2ccccc2O)c(=O)[nH]c1C,90.7,106,0.672,5.05,16.3,-8.67,47.7,< 0,< 0,< 0,< 0,–
COc1ccc(NC(=O)CC2Sc3ncnn3C2=O)cc1 (stereo not given),99.9,-0.591,10.8,< 0,2.6,29.9,26.3,0.572,16.9,< 0,15.3,–
O=C(Nc1ccc(-c2ccccc2)cc1)C1=C(O)C(Cc2ccccc2)OC1=O (stereo not given),93.6,90.4,13.1,< 0,13.8,39.5,101,< 0,< 0,< 0,< 0,–
Oc1cccc(C(Nc2nccs2)c2ccc3cccnc3c2O)c1 (stereo not given),57.5,42.1,9.72,24.1,65.5,80,91.8,< 0,59.3,7.2,57.3,–
